According to PubChem BioAssay AID2112 (National Center for Advancing Translational Sciences (NCATS), 2009):
Hit rate of the full screen: of about 240,000 compounds, about 15 (0.006%) were called active. The call rests on the fitted dose curve; in most records, active means well fitted inhibition curve with a large enough effect; inconclusive means small, poorly fitted or top-dose-only effect, or effect the other way, or another doubt; inactive means no such curve, though single readings can be large or run the other way. Not all results are given here.

target: Lysosomal alpha-glucosidase (Homo sapiens) (UniProt P10253); assay: qHTS Assay for Inhibitors and Activators of Human alpha-Glucosidase From Spleen Homogenate; conditions: 4-MU-alpha-glucoside fluorescence; series mostly up to 79.9 µM; activity change, negative = inhibition: at the top concentration;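 further: 0% = enzyme with vehicle and -100% = no enzyme basal signal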
Excerpt: NIH Chemical Genomics Center [NCGC] NIH Molecular Libraries Probe Production Centers Network [MLPCN] MLPCN Grant: R03 MH084841-01 Assay Submitter (PI): Wei Zheng NCGC Assay Overview: Alpha-glucosidase is responsible for the hydrolysis of terminal, non-reducing 1,4-linked alpha-D-glucose residues, which releases alpha-D-glucose. It is a lysosomal hydrolase that is required for the degradation of a small percentage (1-3%) of cellular glycogen in humans. Deficiency of this enzyme results in glycogen-storage disease type II (GSDII), also referred to as Pompe disease, an autosomal recessive disorder. Structurally normal glycogen is accumulated in the lysosomes and cytoplasm in affected patients, primarily in muscle tissues. Excessive glycogen storage within lysosomes may interrupt normal functioning of other organelles and leads to cellular injury. In turn, this leads to enlargement and dysfunction of the entire organ involved (eg: cardiomyopathy and muscle weakness). It has been reported that the improper folding and trafficking of alpha-glucosidase resulting from genetic mutations may account for a significant number of Pompe patients. […] We optimized this alpha-glucosidase assay in 1536-well plate format for identification of novel small molecule inhibitors or activators with structures other than the sugar analogs in order to develop new pharmacological chaperones. In particular, this assay is directed towards discovering compounds active in a more natural setting, tissue homogenate, that may have been missed by screens of the purified enzyme under more stringent conditions.
NCGC Assay Protocol Summary: This is a fluorogenic enzyme assay with 4-methylumbelliferyl-alpha-D-glucopyranoside as the substrate and human spleen homogenate containing alpha-glucosidase as the enzyme preparation. Upon hydrolysis of this fluorogenic substrate, the resulting product, 4-methylumbelliferone (which excites at 365 nm and emits at 440 nm) can be detected by a fluorescence plate reader. Data were normalized to the controls for basal activity (without enzyme) and 100% activity (with enzyme). The AC50 values were determined from concentration-response data modeled with the standard Hill equation. Assay buffer: 50 mM citric acid (titrated with potassium phosphate to pH 5.0), 0.01% Tween-20 (pH 5.0 is an optimal condition for this enzyme assay) 1536-well assay protocol for the alpha-glucosidase from human spleen homogenate: (1) Add 2 ul/well spleen homogenate (1 ug) (2) Add 23 nL compounds in DMSO solution. The final titration was 0.5 nM to 58 uM. (3) Add 2 ul of substrate (1 mM final) (4) Incubate at 37 C for 40 min (5) Add 2 ul stop solution (1M NaOH and 1M Glycine mixture, pH 10) (6) Detect the assay plate in a ViewLux plate reader (PerkinElmer) with Ex=365 nm and Em=440nm. Keywords: Alpha-glucosidase, Pompe Disease, pharmacological chaperone, chaperone therapy, high throughput screening, alpha-glucosidase inhibitor, MLSMR, MLSCN, NIH Roadmap, qHTS and NCGC

Activity change, negative = inhibition, inactive:
O=c1cc(-c2ccc(O)cc2)oc2c([C@@H]3O[C@H](CO)[C@@H](O)[C@H](O)[C@H]3O)c(O)cc(O)c12 -3.5%
Cc1sc2ncnc(Sc3nc4ccccc4s3)c2c1C 0.103%
COc1ccc(C(CC(=O)c2ccccc2)S(=O)(=O)c2ccccc2)cc1 (stereo unspecified) -2.69%
O=C1NNC(c2ccccc2)=N/C1=C\c1ccc(Cl)cc1 -5.13%
CC(O)[C@@H](N)C(=O)O (stereo partly specified) -7.94%
Cc1ccc(-c2cn(S(=O)(=O)c3cccc([N+](=O)[O-])c3)nc2N)cc1 6.15%
ONC(=Nc1ccccc1)c1ccccc1Cl 1.48%
Cc1c(Br)ccc(NC(=O)COc2ccccc2C(N)=O)c1C -5.13%
O=C(NCCc1ccccc1)C1CCN(S(=O)(=O)c2ccc(Br)s2)CC1 -4.51%
C=CCn1c(SCC(=O)c2c(N)n(C)c(=O)n(C)c2=O)nc2sc(CC)cc2c1=O -7.65%
C=CCOC(=O)C(=C)C -4.26%
Cc1ccc(SCC(CC(C)C)N2CCN(CCc3ccccc3)CCC2=O)cc1 (stereo unspecified) -4.74%
Cc1nc(=O)c(-c2ccccc2)c(C)n1-c1ccc(Br)cc1 7.69%
Cc1cc(OCCCC(=O)NCCN2C(=O)S/C(=C\c3cccnc3)C2=O)ccc1Cl -3%
Fc1ccc(Cl)cc1-c1nc(Nc2ccncc2)c2nccnc2n1 -5.39%
CCOC(=O)c1sc(C)c2c1NC(C)(c1cccc3ccccc13)NC2=O (stereo unspecified) -10.3%
COc1ccc2c(c1)c(=O)c(C(=O)c1ccc(Cl)cc1)cn2CC(=O)Nc1ccc(F)cc1 -1.59%
CCOCCOC(=O)C(C)Oc1ccc(Oc2ncc(C(F)(F)F)cc2Cl)cc1 (stereo unspecified) -18.4%
S=c1ccc2ccccc2[nH]1 -2.88%
C=CCC(C(=O)c1ccccc1)[N+](C)(C)CC=C (stereo unspecified) 9.7%
O=c1[nH]oc(O)c1-c1ncc(C(F)(F)F)cc1Cl -2.21%
Cc1cc2ccccn2c1C(=O)c1cccc(S(=O)(=O)N2CCOCC2)c1 3.4%
CC(=O)NNC(=O)c1csc(Cc2c(Cl)sc3ccc(Cl)cc23)n1 0.106%
CCCCc1nn(-c2ccccc2C(F)(F)F)c(=O)n1Cc1ccc(-c2ccccc2S(=O)(=O)NC(=O)c2sccc2C)cc1 -2.88%
COC(=O)c1sc(-c2ccc(C(C)(C)C)cc2)cc1NC(=O)/C=C/C(=O)O -12.5%
CNC(=O)[C@]1(C(F)(F)F)C[C@H](CCc2ccccc2)CCCO1 0.869%
C[C@@H]1O[C@@H](OC[C@H]2O[C@@H](Oc3cc(O)c4c(c3)O[C@H](c3ccc(O)c(O)c3)CC4=O)[C@H](O)[C@@H](O)[C@@H]2O)[C@H](O)[C@H](O)[C@H]1O -6.97%
O=C1C[C@@H](c2ccc3ccccc3c2)N1S(=O)(=O)c1ccccc1[N+](=O)[O-] 4.03%
O=C(Nc1cc(C(=O)Nc2ccc(S(=O)(=O)O)cc2)cc(C(=O)Nc2ccc(S(=O)(=O)O)cc2)c1)Nc1cc(C(=O)Nc2ccc(S(=O)(=O)O)cc2)cc(C(=O)Nc2ccc(S(=O)(=O)O)cc2)c1 -9.55%
O=c1[nH]c(CN2CCN(S(=O)(=O)c3ccc4c(c3)OCCO4)CC2)nc2sc3c(c12)CCCC3 -15.2%
CC(Oc1ccc(Br)cc1Br)C(=O)NC1CCCC1 (stereo unspecified) -1.67%
O=C(O)C1CC=CC2CCN(C3CCCCC3)C(=O)C21 (stereo unspecified) 0.181%
COc1ccc(Br)cc1C1C2C=CCC(C)C2C(=O)N1Cc1ccccc1 (stereo unspecified) -1.05%
CCCCC/C=C\C/C=C\CCCCCCCCCC(N)=O 6.05%
CCCCN(CC)C(=O)c1ccccc1Oc1ccccc1 -0.108%
O=C(COc1ccc(/C=N/NS(=O)(=O)c2ccccc2)cc1)NCCc1ccccc1 -1.54%
Oc1ccc(N2CCN(C(=S)NCc3ccccc3)CC2)cc1 5.73%
COc1ccc(C[C@H](C(=O)O)N2C(=O)c3ccc(C(=O)O)cc3C2=O)cc1 6.17%
CCNc1nc(NC(C)C)nc(N2CC(=O)N(CC(=O)OCC)C2=N)n1 4.96%
Cc1cc2oc(C(=O)Nc3c(C)n(C)n(-c4ccccc4)c3=O)c(C)c2cc1Cl 2.59%
CC1(C)Cc2nc3sc4c(SCC(=O)NC(c5ccccc5)c5ccccc5)ncnc4c3cc2CO1 0.724%
FC(F)(F)c1nc(-c2ccccc2)ncc1-c1nnnn1-c1ccccc1 -4.01%
CCCCNc1ccc(C(=O)Nc2cccc(C)n2)cc1[N+](=O)[O-] -0.299%
COc1cc(NS(=O)(=O)c2ccc3ccccc3c2)c2ncccc2c1 -1.54%
CC/C(=N\NC(=O)c1ccccc1Cl)c1ccc(Br)s1 -2.79%
Cc1noc(C)c1-c1ccc2ncnc(NC(C)c3ccco3)c2c1 (stereo unspecified) 2.91%
CN(C)CCc1c[nH]c2ccc(Cn3cncn3)cc12 -4.52%
CC1CCC(C(C)C)C(=O)/C1=C\c1ccc(NC(=O)CCC(=O)O)cc1 (stereo unspecified) -3.03%
O=c1[nH]c2cccnc2n(CCNc2ncc(C(F)(F)F)cc2Cl)c1=O -8.68%
NC1CCN(O)C1=O (stereo unspecified) -4.38%
C=C1CCN(C(CC(C)C)C(=O)N2CCOCC2)S(=O)(=O)c2ccccc21 (stereo unspecified) -3.94%
CCN(CC)/[N+]([O-])=N/Oc1cc(O/[N+]([O-])=N/N2CCCC2CO)c([N+](=O)[O-])cc1[N+](=O)[O-] (stereo unspecified) 13.4%
Cc1cccc([C@H]2[C@@H]3C=CC[C@@H](C)[C@@H]3C(=O)N2Cc2ccccc2)c1 5.28% [at 119 µM]
CCOC(=O)C1=C(C)c2ccccc2OC1C(=O)OCC (stereo unspecified) -1.48% [at 119 µM]
O=C(O)CCn1c(O)c(C=C2N=c3ccccc3=N2)sc1=S 5.64%
COc1cc(OC)c2c(c1C(CCN1CCCCC1)c1ccc(N(C)C)cc1)OC(=O)CC2c1ccc(N(C)C)cc1 (stereo unspecified) -1.04%
O=C1CN(Cc2ccccc2)S(=O)(=O)c2ccccc21 4.09%
Cc1cc(=O)oc2cc(NC(=O)C3CC(=O)N(Cc4ccccc4)C3)ccc12 (stereo unspecified) -3.26%
Cc1c(CN2CCC(CO)(CCOc3ccccc3)CC2)[nH]c2ccc(Cl)cc12 -2.21%
CC(C)=CCN1CCC2(CCc3ccccc32)CC1 2.89%
CC(CNc1ccc([N+](=O)[O-])cc1)NC(=O)c1ccccc1Br (stereo unspecified) -6.77%
CC1CCN(S(=O)(=O)c2ccc3ncn(CC(=O)N(C)C4CCCCC4)c(=O)c3c2)CC1 -4.28%
OC(COCC1COc2ccccc2O1)CN1CCN(c2ccc(F)cc2)CC1 (stereo unspecified) -10.7%
C=C(C)C(=O)c1ccc(F)cc1 6.52%
CC[C@H](C)[C@H](NC(=O)[C@@H](N)CCC(=O)O)C(=O)N[C@@H](CC(C)C)C(=O)N[C@@H](CC(=O)O)C(=O)N[C@H](C(=O)N1CCC[C@H]1C(=O)N[C@@H](CO)C(=O)N[C@H](C(=O)O)[C@@H](C)O)C(C)C 5.13%
H-EHIPA-OH 3.99%
O=C(NCCCCc1ccccc1)C1CC(c2ccc([N+](=O)[O-])cc2)=NO1 (stereo unspecified) 3.76%
COc1ccccc1-c1nnc(NC(=O)c2ccc3ncsc3c2)o1 2.72%
CN1CCN(c2cc3c(cc2F)c(=O)c(C(=O)O)cn3CCF)CC1 2.34%
CCOC(OCC)OCC -1.22%
Oc1ccc(-c2c(-c3ccccc3)nn3c(C(F)(F)F)cc(C(F)(F)F)nc23)cc1 3.91%
O=C(NCCCNc1ccc([N+](=O)[O-])cc1Cl)c1ccccc1F -9.07%
COCCCNC(=S)N1CCCC(c2nc3cc(C)c(C)cc3[nH]2)C1 (stereo unspecified) -4.36%
Brc1ccc2ncnc(NCc3cccnc3)c2c1 7.88%
CCCC1=Nc2cc(C(=O)NCc3ccco3)ccc2Sc2ccccc21 -5.63%
CCOC(=O)c1c(C)n(C)c2ccc(OC)c(NS(=O)(=O)CC)c12 -20%
C/C=C(\C)C(=O)NCCN1C2=NC[C@H](Cc3ccc(O)cc3)N2C[C@@H]1Cc1ccc(OC)cc1 2.08%
COc1ccc(C2=Nn3c(nnc3-c3ccccc3O)SC2)cc1 -1.69%
Cn1ccc(=NC=C(C#N)C#N)c2ccccc21 -4.74%
COc1ccc(C2=NN(C(=O)c3cccnc3)C(c3ccccc3)C2)cc1 (stereo unspecified) -4.5%
Cc1cc(N(C)C)nc(Cl)n1 2.22%
O=C(CSc1cccc[n+]1[O-])c1ccc(-c2ccccc2)cc1 -7.13%
COc1cccc(CC2(CO)CCN(Cc3cnc(-c4cccc(C)c4)nc3)CC2)c1 3.73%
O=C(Nc1ccccc1F)c1ccccc1-c1ccc(C(F)(F)F)cc1 -4.73%
O=[N+]([O-])c1ccccc1SNc1ccccn1 0.477%
N#Cc1cccc(CS(=O)(=O)c2nnnn2-c2cc(C(F)(F)F)cc(C(F)(F)F)c2)c1 2.12%
FC(F)(F)c1cccc(-c2cc3ccccc3nc2N2CCCC2)c1 -3.49%
O=C(Nc1ccc(Cl)cc1)/C(=C1\CCCN1)[N+](=O)[O-] 0.902%
Cc1noc(C)c1-c1ccc2ncnc(NCc3ccc4[nH]ccc4c3)c2c1 10.6%
COc1ccc(Cl)cc1NC(=O)COC(=O)C(CC(C)C)N1C(=O)C2CC=CCC2C1=O (stereo unspecified) 1.56%
O=C(CCl)Nc1cccc(CP(=O)(c2ccccc2)c2ccccc2)c1 5.31%
Cc1ccc(CNC(=O)C2(C(F)(F)F)C/C(=C\Cc3ccccc3)CCCO2)o1 (stereo unspecified) 0.641%
CCCN1CCC(=O)N(C(CSc2ccc(C)cc2)Cc2ccccc2)CC1 (stereo unspecified) -7.66%
COC(=O)Cn1cc(/C=C/[N+](=O)[O-])c2ccccc21 3.39%
O=C(NCc1ccccn1)[C@]1(C(F)(F)F)C[C@H](CCc2ccccc2)CCCO1 -5.69%
CC(C)[C@@H]1NC(=O)[C@H](Cc2ccccc2)NC(=O)[C@@H](CC(=O)O)NC(=O)CNC(=O)[C@H](CCCNC(=N)N)NC1=O 5.67%
COC(=O)[C@@]1(Cc2ccc(OC)cc2)[C@H]2c3cc(C(=O)N4CCCC4)n(Cc4ccc(OC(F)(F)F)cc4)c3C[C@H]2CN1C(=O)c1ccccc1 6.25%
COc1ccc(C2/C=C\CN(Cc3ccco3)C(C)C(=O)N2Cc2ccc(F)cc2)cc1 (stereo unspecified) 2.13%
COc1cc2c(cc1OC)C(/C=C/c1ccco1)=NCC2 1.23%

outcome, inactive:
OCCC(O)CO (stereo unspecified)
CN1CCN2c3ccccc3Cc3ccccc3[C@@H]2C1
